Compounds with a hit are over-represented: about 17% of the library has one in this group of screens.
HepG2 tox: counter-screen for TGF-b inhibitors: cytotoxicity in HepG2 cells; HepG2 CAGA-GFP viability, ATP luminescence, 18 h; actives 0.76% (n = 410,000); AID 588856; Potency, µM (titrated, usually from 46.1 µM), actives largely listed as cytotoxic
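CellTiter-Glo luminescence gave cytotoxicity after 18 hours at 37 degrees C. The cells were HepG2 CAGA-GFP in 1% FBS DMEM, stimulated with 500 pg/mL TGF-beta after compound addition. %Activity was normalised to no-cell wells (complete cell-killing) and DMSO (no toxicity), and curves were fitted and classified.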
TDP1 cell noCPT: qHTS for Inhibitors of human tyrosyl-DNA phosphodiesterase 1 (TDP1): qHTS in cells in absence of CPT; DT40 Tdp1-/- hTDP1 cells, no CPT, ATP luminescence, 48 h; Potency, µM (doses to about 46.2 µM), hits mostly inhibitors; actives 15% (n = 420,000); further: nearly all actives have a fitted effect of over 55% in size
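DT40 Tdp1-/-;hTDP1 cells, no CPT (DMSO vehicle only), 400 cells/well; compounds pin-transferred; ≥48 hr, 37 °C; CellTiter-Glo 30 min RT dark, luminescence read.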
S2 tox: cell viability loss in ATXN counter-screen; S2 cells (HEK-293 line with an ATXN2-luciferase reporter) viability, CellTiter-Fluor protease fluorescence, 24 h; Potency, µM (series often up to 56.7 µM), usual class: cytotoxic; actives 0.49% (n = 400,000); AID 651635; further: nearly all actives have a fitted effect of over 40% in size
TDP1 cell CPT: growth inhibition of DT40 Tdp1-/-;hTDP1 cells with camptothecin (screen for TDP1 inhibitors). chicken DT40 Tdp1-/-;hTDP1 cells + 20 nM CPT, ATP luminescence, 48 h. Potency, µM (doses to about 46.2 µM), usual class: inhibitors. actives 12% (n = 420,000). AID 686979; further: nearly all actives have a fitted effect of over 55% in size
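Cell growth measured by CellTiter-Glo luminescence after a minimum 48 h, 37 C compound exposure with 20 nM CPT in Tdp1-knockout DT40 cells stably expressing hTDP1, seeded 400/well; qHTS titration format.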
ATXN2 expr inh: inhibitors of ATXN2 expression. HEK-293 ATXN2-luciferase reporter, luminescence, 24 h. Potency, µM (titrated, usually from 57 µM), most hits filed as inhibitors. actives 0.72% (n = 360,000); further: nearly all actives have a fitted effect of over 55% in size
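qHTS (up to 57 uM final) was run with 24 h compound exposure of reporter cells at 37 °C. Each well was multiplexed: SteadyGlo luminescence measured ATXN2-luciferase expression after a fluorogenic Gly-Phe-AFC viability readout (25 uM final).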
TGFb inhibitor: inhibitors of TGF-b signaling; HepG2 CAGA-GFP TGF-b/SMAD3 reporter, GFP fluorescence, 18 h; TGF-beta stimulated, 500 pg/mL final; Potency, µM (series often up to 46.1 µM), hits mostly inhibitors; actives 1.2% (n = 410,000); AID 588855; further: nearly all actives have a fitted effect of over 65% in size
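Read-out: total well GFP (ex488/em500-530) summed from mean per-cell fluorescence. Cells: HEPG2 CAGA-GFP, 1% FBS DMEM, 18 h at 37 degrees C with 500 pg/mL final TGF-beta. Unstimulated wells served as the full-inhibition control; stimulated DMSO wells = 0%.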
A number is an active result; . = inactive; ? = inconclusive; / = not tested or not shown; ! = repeats disagree; [ ] = dose if it differs, or a comment. The call rests on the fitted dose curve; in most records, active means well fitted curve in the direction sought with a large enough effect; inconclusive means small, poorly fitted or top-dose-only effect, or another doubt; inactive means no such curve, though single readings can be large; an effect the other way counts as inactive or inconclusive.

SMILES | HepG2 tox | TDP1 cell noCPT | S2 tox | TDP1 cell CPT | ATXN2 expr inh | TGFb inhibitor
CCOc1ccc(N2CC(c3nc4ccccc4n3CCOc3ccccc3)CC2=O)cc1 (stereo unspecified) | . | ? | ? | ? | ? | 16µM
NC(Cc1ccc(F)cc1)c1csc(Nc2ccc(C(=O)c3ccccc3)cc2)n1 (stereo unspecified) | 12.6µM | ? | / | ? | ? | 11.2µM
COc1cc(OC)cc(-c2c(-c3cccs3)c3cc(Br)ccc3n2C)c1 | . | . | . | . | . | .
O=S(=O)(CS(=O)(=O)c1ccc(Cl)cc1)c1ccc(Cl)cc1 | . | . | . | . | . | .
CC(C)C(=O)Nc1nnc(NC(=S)Nc2ccccc2)s1 | . | ? | . | ? | . | ?
COc1cc(NC(=O)C2CCC(CNS(=O)(=O)c3csc(C(N)=O)c3)CC2)cc(OC)c1 (stereo unspecified) | . | ? | . | . | / | .
O=C(N/N=C/c1ccccc1OCc1ccccc1)c1cccnc1 | . | 29µM | . | ? | / | .
O=C(Cn1c(=O)oc2ccccc21)NCC1COc2ccccc2O1 (stereo unspecified) | . | . | . | . | . | .
Cc1cc(C)cc(N2C(=O)CSC23C(=O)N(CC(=O)NC2CCCCC2)c2ccccc23)c1 (stereo unspecified) | . | ? | . | 20.6µM | . | .
CCOC(=O)N1CCN(C(=O)C[C@@H]2C[C@@]3(C(=O)OC)CCCCC=C3N(Cc3cccc4ccccc34)C2=O)CC1 | / | 21µM | ? | ? | . | /
CC(C)(C)NCC(=O)N/N=C/c1ccc(OCc2ccccc2)cc1 | . | ? | . | . | . | .
Cc1cc(C)c2nc(N(CCCN(C)C)C(=O)c3ccc(S(=O)(=O)N4CC(C)OC(C)C4)cc3)sc2c1 (stereo unspecified) | . | 20.6µM | . | 16.4µM | . | .
Cc1ccc(CSCc2ccc(C(=O)NC3CC3)o2)cc1 | . | 23.1µM | . | ? | / | .
CCC1(c2ccccc2)NC(=O)N(CC(=O)N(C)CC(=O)Nc2cccc(F)c2)C1=O (stereo unspecified) | . | . | ? | . | . | ?
COc1ccc(-c2csc(C(C)(NC(C)=O)c3ccccc3)n2)cn1 (stereo unspecified) | . | ? | . | ? | . | .
COCCn1c(SCc2cnc(-c3ccccc3)s2)nnc1-c1ccncc1 | . | ? | . | 21µM | . | .
COc1ccc(/C=N/Nc2cc(C)nc(N3CCOCC3)n2)cc1 | . | ? | . | . | . | .
Cc1ccc(C(O)c2ncc(-c3cccc(F)c3)[nH]2)cc1 (stereo unspecified) | . | . | . | ? | . | .
Cc1ccc(S(=O)(=O)NCC2CCC(C(=O)N3CCN(C)CC3)CC2)cc1 (stereo unspecified) | . | ? | . | . | / | .
O=C(CSc1ccncc1)Nc1ccc2ccccc2c1 | . | . | . | . | . | .
CN(Cc1ccccc1)S(=O)(=O)c1ccc(NS(C)(=O)=O)cc1 | . | . | . | ? | . | .
CCOC(=O)C1=C(C)N(C)C(=S)NC1c1cc(OC)ccc1OC (stereo unspecified) | . | 21µM | . | ? | . | .
CC(=O)NC(C)(c1ccccc1)c1nc(-c2csc3ccccc23)cs1 (stereo unspecified) | . | 16µM | . | 21µM | . | .
CCC(NC(=O)c1cc(COc2cc(C)c(Cl)c(C)c2)on1)c1ccncc1 (stereo unspecified) | . | 20.6µM | . | ? | / | ?
Cc1c(C(=O)NCC2(N3CCOCC3)CCCCC2)cnn1-c1nccc(-c2ccccc2F)n1 | / | ? | . | .[9.04 µM] | / | /
C=C1[C@@H](O)[C@@H]2O[C@]3(CC[C@H](/C=C/[C@@H](C)[C@@H]4CC(C)=CC5(O[C@H](C[C@@](C)(O)C(=O)OC)CC[C@H]5O)O4)O3)CC[C@H]2O[C@@H]1[C@@H](O)C[C@H](C)[C@H]1OC2(CCCCO2)CC[C@H]1C (stereo partly specified) | . | 0.92µM | ? | 0.58µM | ? | 0.89µM

Assay outcomes as filed in PubChem.
